Compounds with a hit are over-represented: about 7.6% of the library has one in this group of screens.
RORg inh – qHTS for inhibitors of ROR gamma transcriptional activity. Drosophila S2 Gal4-RORgamma UAS-luciferase reporter, 20 h. Nuclear receptor ROR-gamma (Mus musculus), P51450. Potency, µM (series often up to 53.6 µM), hits mostly inhibitors. hit rate 5.4% among 310,000; further: nearly all actives have a fitted effect of over 60% in size
Target sequence (P51450 whole entry, looked up, the tested form may be a part): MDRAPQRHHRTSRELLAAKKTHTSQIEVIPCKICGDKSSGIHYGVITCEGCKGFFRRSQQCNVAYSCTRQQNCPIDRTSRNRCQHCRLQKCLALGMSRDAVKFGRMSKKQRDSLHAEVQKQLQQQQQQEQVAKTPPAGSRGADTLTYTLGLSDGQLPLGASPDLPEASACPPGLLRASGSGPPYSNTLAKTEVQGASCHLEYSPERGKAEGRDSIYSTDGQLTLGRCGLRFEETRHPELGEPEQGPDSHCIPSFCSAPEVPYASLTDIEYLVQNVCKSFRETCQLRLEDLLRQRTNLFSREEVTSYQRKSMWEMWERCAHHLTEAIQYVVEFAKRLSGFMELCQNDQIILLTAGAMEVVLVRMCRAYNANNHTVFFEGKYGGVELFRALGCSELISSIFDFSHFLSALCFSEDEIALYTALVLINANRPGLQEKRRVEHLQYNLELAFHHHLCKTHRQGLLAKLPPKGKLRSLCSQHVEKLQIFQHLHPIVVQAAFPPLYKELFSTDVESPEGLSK
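ROR gamma transcriptional activity was tracked as Gal4-UAS luciferase output in stably transfected Drosophila Schneider cells, with compound added 1 hr before 700 uM copper sulfate induction and a 20 hr ambient-temperature incubation.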
ELG1 repair inh – qHTS screen for small molecules that inhibit ELG1-dependent DNA repair in human embryonic kidney (HEK293T) cells expressing luciferase-tagged ELG1; HEK293T ELG1-luciferase reporter, luminescence, 16 h; DNA damage induced by 5-fluorouridine; Potency, µM (top dose mostly 46.1 µM), usual class: inhibitors; hit rate 2.3% among 330,000; AID 504467, 2011; further: nearly all actives have a fitted effect of over 55% in size
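Luminescence from the luciferase reporter, measured 30 min after ONE-Glo reagent at room temperature, was the read-out. Beforehand, 2,000 cells per well were exposed for 16 hr at 37 °C to 5-fluorouridine together with compound or vehicle.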
BRCA1 expr act – qHTS Assay to Identify Small Molecule Activators of BRCA1 Expression. MCF7-BRCA1-FFLuc reporter, luminescence, 48 h; response scale: scaled: vehicle 0%, 10 µM genistein 100%. Potency, µM (doses to about 46.1 µM), actives largely listed as activators. hit rate 1.1% among 380,000. AID 624202, 2012; further: nearly all actives have a fitted effect of over 80% in size
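48 h compound treatment of MCF7-BRCA1-FFLuc cells (phenol-red free MEM, 37 °C), then 15 min with luciferase substrate and luminescence imaging.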
VP16 counter – VP16 counterscreen qHTS for inhibitors of ROR gamma transcriptional activity; Drosophila S2 Gal4-VP16 UAS-luciferase, luminescence, 20 h; Potency, µM (series often up to 53.6 µM), most hits filed as inhibitors; hit rate 3.5% among 310,000;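 further: Gal4-VP16 expression switched on by copper sulfate through the metallothionein promoter; nearly all actives have a fitted effect of over 50% in size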
p53 reactivator – qHTS assay for re-activators of p53 using a Luc reporter. AID 504706, 2011. Potency, µM (highest dose often 92.2 µM), hits mostly activators. H1299 p53-A138V BP100-luciferase reporter, luminescence, 24 h. hit rate 0.063% among 320,000; further: nearly all actives have a fitted effect of over 45% in size
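p53-null H1299 cells stably carrying temperature-sensitive p53-A138V and a BP100-luciferase reporter were pinned with compounds (4-point, 1:5 series) and held 24 hrs at 37 deg C. Luminescence was read 10 min after detection reagent.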
Giardia killer – Small Molecules that selectively kill Giardia lamblia: qHTS. AID 540267, 2011. hit rate 0.15% among 340,000. Giardia lamblia trophozoite viability. activity change, % at 7.66 µM, hits read low; in the data active means activity change below about -80%; inconclusive means between about -30% and that limit;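 further: parasites exposed to compound for two days anaerobically before the ATP read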
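Killing of trophozoites was scored by loss of ATP luminescence after a 48 hrs anaerobic exposure to compounds at 37 deg C, using 100 cells per well.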
ELG1 FLuc counter – qHTS screen for small molecules that inhibit ELG1-dependent DNA repair: Hit Confirmation in Cell-Based Luciferin Assay; shares compounds with ELG1 repair inh; cell-free firefly luciferase luminescence counter-screen, ViewLux; hit rate 3% among 350; Potency, µM (series often up to 46.1 µM), most hits filed as inhibitors; AID 624247, 2012
ELG1 Luc conf – HTS assay for small molecules that inhibit ELG1-dependent DNA repair in human embryonic kidney (HEK293T) cells expressing luciferase-tagged ELG1: Hit Confirmation | HEK293T ELG1-luciferase levels, luminescence; cells co-treated with 5-fluorouridine | shares compounds with ELG1 repair inh | Potency, µM (titrated, usually from 46.1 µM), hits mostly inhibitors | hit rate 68% among 670; further: nearly all actives have a fitted effect of over 55% in size
ELG1 MMS Luc – inhibits ELG1-dependent repair under MMS stimulation in HEK293T cells. shares compounds with ELG1 repair inh. HEK293T luciferase-tagged ELG1 level, MMS stimulated. Potency, µM (titrated, usually from 46.1 µM), most hits filed as inhibitors. hit rate 53% among 670. AID 624249; further: nearly all actives have a fitted effect of over 60% in size
ELG1 5FU viab – qHTS screen for small molecules that inhibit ELG1-dependent DNA repair: Hit Confirmation with 5FU Viability; shares compounds with ELG1 repair inh; Potency, µM (top dose mostly 46.1 µM), usual class: cytotoxic; 670 tested, under 10 active; AID 624250, 2012; cell viability with 5-FU, ELG1-dependent repair;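 further: ELG1-luc HEK293T cells cotreated with 5-fluorouridine at 10 µM final; viability measured 16 h after compound addition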
ELG1 MMS cell – qHTS screen for small molecules that inhibit ELG1-dependent DNA repair: Hit Confirmation with MMS Viability; shares compounds with ELG1 repair inh; Cell viability with MMS, ELG1-dependent DNA repair; Potency, µM (doses to about 46.1 µM), hits mostly cytotoxic; hit rate 33% among 670; AID 624251, 2012;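 further: ELG1-luc HEK293T cells co-treated with 10 µM MMS; viability read 16 h after compound addition; nearly all actives have a fitted effect of over 60% in size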
ELG1 unstim viab – qHTS screen for small molecules that inhibit ELG1-dependent DNA repair: Hit Confirmation with Unstimulated Viability Assay; hit rate 8% among 900; shares compounds with ELG1 repair inh; cell viability counter-screen, unstimulated, luminescence; Potency, µM (series often up to 45.9 µM), actives largely listed as cytotoxic;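 further: compound exposure lasted 16 hours before reading; nearly all actives have a fitted effect of over 55% in size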
FLuc biochem – qHTS screen for small molecules that inhibit ELG1-dependent DNA repair: Hit Confirmation in Biochemical Luciferin Assay | purified firefly luciferase, luminescence counter-screen | Potency, µM (doses to about 57.5 µM), hits mostly inhibitors | shares compounds with ELG1 repair inh | hit rate 10% among 350
A number is an active result; - = inactive; ? = inconclusive; . = not tested or not shown; [ ] = remark or other dose. Unless noted, the call rests on the fitted dose curve; in most records, active means well fitted curve in the direction sought with a large enough effect; inconclusive means small, poorly fitted or top-dose-only effect, or another doubt; inactive means no such curve, though single readings can be large; an effect the other way counts as inactive or inconclusive.

SMILES	RORg inh	ELG1 repair inh	BRCA1 expr act	VP16 counter	p53 reactivator	Giardia killer	ELG1 Luc conf	ELG1 MMS Luc	ELG1 5FU viab	ELG1 MMS cell	ELG1 unstim viab	others
CCn1nc(C(=O)Nc2nc(-c3ccccn3)cs2)c2ccccc2c1=O	.	4.1µM	-	.	-	-	4.4µM	7.9µM	-	13µM	?
CO[C@H]1COC(=O)C/C=C\[C@H](C)[C@H](OC)COC(=O)[C@@H](C)NC(=O)C/C=C\[C@@H]1C	-[10 µM]	.	.	-[10 µM]	.	.	.	.	.	.	.
CC(CSc1n[nH]c(=S)s1)c1ccccc1 (stereo not drawn)	.	.	-	.	.	-	.	.	.	.	.
c1ccc(NCCc2ccccn2)cc1	.	.	?	.	.	-	.	.	.	.	.
O=C(O)CNc1nc(-c2ccccc2)c2cc([N+](=O)[O-])ccc2n1	-	-	-	-	-	-	.	.	.	.	.
NC(=O)c1sc2nc3c(c(-c4cccs4)c2c1N)CCCCC3	-	0.82µM	-	-	-	-	1.1µM	4.5µM	-	-	?	ELG1 FLuc counter=?;FLuc biochem=-
CCC(C)[C@H](NC(=O)N1CC(=O)Nc2ccccc21)C(=O)N[C@H](Cc1ccccc1)C(=O)O (stereo partly drawn)	-	-	-	-	.	-	.	.	.	.	.
COc1cccc(CNc2ncnc3ccc(-c4c(C)noc4C)cc23)c1	?	-	-	?	-	?	.	.	.	.	.
O=C(NNC1=C(C(=O)C(F)(F)F)CCC1)c1cccc(Cl)c1	?	?	-	?	-	-	.	.	.	.	.
COc1ccccc1NC(=O)N(Cc1ccco1)Cc1cc2ccc(C)c(C)c2[nH]c1=O	-	8.2µM	-	-	-	-	4µM	?	-	?	?	ELG1 FLuc counter=-;FLuc biochem=-
COc1ccc(-c2nc3ccc(C(=O)NCC(OC)OC)cc3nc2-c2ccc(OC)c(OC)c2)cc1OC	-	1.03µM	-	-	-	-	0.705µM	-	?	?	-
COC(=O)c1ccc2c(=O)n(CCCCCC(=O)N3CCN(c4ccccc4)CC3)c(=O)[nH]c2c1	-	7.3µM	-	-	-	-	8.9µM	7.9µM	?	10µM	20µM	ELG1 FLuc counter=22µM;FLuc biochem=-
CC(=O)Nc1ccc(NC(=O)C(C)OC(=O)/C=C/c2cn(-c3ccccc3)nc2-c2cccnc2)cc1 (stereo not drawn)	12.6µM	1.64µM	-	?	-	-	0.791µM	25µM	?	25µM	?
O=C(c1ccc(CS(=O)Cc2ccccc2Cl)o1)N1CCN(C2CCCCC2)CC1 (stereo not drawn)	-	-	-	-	-	-	.	.	.	.	.
COc1cc(OC)cc(C(=O)Nc2ccc(C(=O)c3ccncc3)cc2)c1	-	-	-	-	-	-	.	.	.	.	.
COC(=O)N[C@H](C[N+](=O)[O-])c1cccc(C)c1	-	.	.	-	.	.	.	.	.	.	.
Cn1c(N)c(-c2nc3cccnc3n2C)sc1=S	-	?	-	-	-	-	.	.	.	.	.
Cc1ccc(-c2nc3c(c(SCC(=O)Nc4cccc(C(=O)O)c4)n2)Cc2cccc(C)c2O3)cc1	.	.	-	.	.	.	-	-	-	?	-	ELG1 FLuc counter=-;FLuc biochem=?
COc1ccc(CNC(=O)CCSc2nc(-c3ccc4c(c3)OCO4)cc(C(F)(F)F)n2)cc1	?	3.3µM	-	?	-	-	7.9µM	-	?	-	-
CCOCCCNC(=O)c1ccc2nc(-c3ccc(OC)c(OC)c3)c(-c3ccc(OC)c(OC)c3)nc2c1	-	1.46µM	-	-	-	-	0.445µM	?	?	?	?
Cc1noc(C)c1S(=O)(=O)N(C)C[C@H]1OCCCC[C@H](C)Oc2ccc(NC(=O)CCCN(C)C)cc2C(=O)N([C@H](C)CO)C[C@@H]1C	.	.	-	.	.	.	.	.	.	.	.
Cc1ccc(CNC(=O)c2ccc(N3CCC4(CC3)CC(c3ccccc3)=NO4)c(NC(=O)c3ccco3)c2)cc1	-	1.2µM	-	-	.	-	?	?	?	?	-
OCC1OC(n2cnc3c(=S)nc[nH]c32)C(O)C1O (stereo not drawn)	-[10 µM]	.	-	-	.	-	?	?	?	?	6.3µM	ELG1 FLuc counter=-;FLuc biochem=-
O=C(NN=C1CCN(Cc2ccccc2)CC1)c1cc2ccccc2cc1O	-	-	-	-	?	-	.	.	.	.	.
CC(=O)Oc1ccc2c(C)c(CC(=O)N3CCN(C(=O)C4COc5ccccc5O4)CC3)c(=O)oc2c1C (stereo not drawn)	-	?	-	-	-	-	2.5µM	?	?	?	?	ELG1 FLuc counter=-;FLuc biochem=-
SMILES	RORg inh	ELG1 repair inh	BRCA1 expr act	VP16 counter	p53 reactivator	Giardia killer	ELG1 Luc conf	ELG1 MMS Luc	ELG1 5FU viab	ELG1 MMS cell	ELG1 unstim viab	others
COc1ccc2cc3c(N)nn(C(=O)c4ccccc4[N+](=O)[O-])c3nc2c1	?	2.3µM	-	-	-	-	1.8µM	14µM	-	?	?
c1ccc(Oc2ccc(-c3ccnc4ncnn34)cc2)cc1	-	?	-	-[10 µM]	-	-	.	.	.	.	.
CN(C)CCCOC(=O)c1sc2ccccc2c1Cl	-	?	-	-	-	-	.	.	.	.	.
Cn1cnc(Sc2ncnc3nc[nH]c23)c1[N+](=O)[O-]	-	?	-	-	-	-	?	?	-	-	16µM	ELG1 FLuc counter=-;FLuc biochem=-
COc1cccc(CC(=O)OCC(=O)NC2CCCC2)c1	.	-	-	.	-	-	.	.	.	.	.
Cn1nc(CC(=O)Nc2ccc3c(c2)CCC3)c2ccccc2c1=O	?	0.52µM	-	?	-	-	?	0.71µM	-	0.89µM	?	ELG1 FLuc counter=-;FLuc biochem=-
